Compounds without any hit were thinned out: in the full panel of roughly 83,000, 20% have a hit.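 Note: values are percent growth. 100 is the growth of untreated cells, values between 100 and 0 indicate rising inhibition; between -100 and 0 indicates cell death.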 Values without a mark were called inactive. Calls of active or inactive are those of the source.
tested on: BT-549 breast; assay: NCI-60 one-dose screen, 48 h (100 = growth as untreated, 0 = no growth, -100 = all killed); conditions: 10 µM unless noted
Experimental: Growth inhibition of the BT-549 human tumor cell line is measured as a screen for anti-cancer activity. Cells are grown in 96 well plates and exposed to the test compound for 48 hours. Compounds are tested at a single concentration, which is 10^-5 M for most compounds. The reported endpoint is percent growth (GI% or GIPRCNT), where numbers from 0 - 100% represent growth inhibition, and numbers from -100% - 0 represent cell death. For example, a value of 40 represents 60% growth inhibition. A value of 0 means no net growth occurred over the course of the experiment. A value of -40 indicates 40% of cells at the beginning of the experiment died by the end of the experiment. A value of -100 means all cells are dead at the end of the experiment.
NCI-60 Human Tumor Cell Lines Screen was performed using the standard one-dose NCI protocol, which is described in more detail at https://dtp.cancer.gov/discovery_development/nci-60/default.htm.
Compounds with GIPRCNT values below 10 were considered active. Activity score was based on GIPRCNT using the following formula: […]
Score is 0 for GIPRCNT values of 100 or above, 50 for GIPRCNT values of 0, and 100 for GIPRCNT values of -100.

| SMILES | growth |
| --- | --- |
| Cc1cnc2nc(NN)[nH]n12 | 111% |
| C=C(C)[C@@H]1CC[C@]2(COS(C)(=O)=O)CC[C@]3(C)[C@H](CC[C@@H]4[C@@]5(C)CCCNC(C)(C)[C@@H]5CC[C@]43C)[C@@H]12 | 93.9% |
| Cc1ccc(NC(=O)c2cc(/C=C/C(=O)NO)cc(C(F)(F)F)c2)cc1Nc1nccc(-c2cccnc2)n1 | -15.3% (active) |
| O=C(O)c1ccc(-n2cc(CNc3ccc(Cl)cc3)c(-c3ccc(F)cc3)n2)cc1 | 101% |
| O=C(N/N=C\c1ccc(Cl)cc1)c1ccc2nc(-c3ccc(Br)cc3)[nH]c2c1 | 97.7% |
| O=C(/C=C/c1cccc(O)c1)c1ccc(O)cc1 | 86.5% |
| Cc1ccc(/C=C/CC(=O)Nc2ccc(C(=O)Nc3ccc(F)cc3N)nc2)cn1 | 48.5% |
| COc1ccc(C2C(C#N)=C(N)Oc3c2sc2ccc(C)cc32)cc1 (stereo not given) | 26.8% |
| CCOC(=O)c1c(Nc2ccccc2)nn2c(-c3ccc(Br)cc3)ccnc12 | 104% |
| Cc1cc(C(=O)Nc2ccc(SC#N)cc2)c(C)o1 | 75.4% |
| CNC(=O)c1cc(Oc2ccc3nc(NC(=O)c4cccc(C(F)(F)F)c4)sc3c2)ccn1 | 105% |
| COc1ccc(CN2C(=O)/C(=C/c3nc(CO)cs3)SC2=S)cc1 | 99.9% |
| CC1OC(O[C@@H]2C(O)C(CO)OC(O[C@H]3COC(O[C@H]4CC[C@]5(C)[C@H]6CC[C@]78OC[C@@]9(CC[C@](C)(C=O)C[C@H]97)[C@H](O)C[C@@]8(C)[C@]6(C)CC[C@H]5C4(C)C)[C@@H](OC4OC(CO)[C@@H](O)[C@@H](O)[C@@H]4O)[C@@H]3O)[C@H]2OC2OC[C@@H](O)[C@@H](O)[C@@H]2O)[C@@H](O)[C@@H](O)[C@H]1O (stereo not given in full) | -56.9% (active) |
| O=C1Nc2cc(OC(F)(F)F)ccc2Oc2ccc(-c3ccnc(N4CC[C@H](O)C4)c3)cc21 | -18.7% (active) |
| C#C[C@]1(O)CC[C@H]2[C@@H]3CC=C4c5sc(-c6cccc(F)c6)nc5CC[C@]4(C)[C@H]3CC[C@@]21C | 96.3% |
| CN1C(=O)N(C)C2C1NN=c1s/c(=C\c3ccccn3)c(=O)n12 (stereo not given) | 99.2% |
| CC1(C)CC[C@]2(C(=O)O)CC[C@]3(C)C(=CCC4[C@@]5(C)C[C@@H](O)[C@@H]6OC(c7ccccc7O)OC[C@@]6(C)C5CC[C@]43C)C2C1 (stereo not given in full) | 42.4% |
| C/C(=C(/c1ccc(O)cc1)c1ccc(OCCN2CCCC2)cc1)c1ccc(Cl)cc1 | 89.6% |
| CCCCCCNC(=O)Oc1ccc(/C(=C(\C)c2ccc(OC)cc2)c2ccc(OCCN(C)C)cc2)cc1 | 85.1% |
| Cc1ccc(NC(=O)c2ccc(CN3CCN(C)CC3)c(C(F)(F)F)c2)cc1Oc1ccc(-c2[nH]nc3ncnc(N)c23)cc1 | 105% |

| SMILES | growth |
| --- | --- |
| O=C(NNc1nc2cc(F)c(F)cc2n2cccc12)c1cccnn1 | 32.3% |
| CCNCc1c(-c2cccc(OC(F)(F)F)c2)[nH]c2ccc(N3CCCC3)cc2c1=O | 50.6% |
| O=C1NC(=O)/C(=C/c2ccc(OCc3cc4ccccc4nc3Cl)cc2)S1 | 123% |
| NS(=O)(=O)c1ccc(Nc2nc(N/N=C/c3ccc(F)cc3)nc(Nc3ccccc3)n2)cc1 | 67.2% |
| O=C(Nc1cc(F)cc2cccnc12)c1cnc(N2CCOCC2)cn1 | 72.4% |
| C#C[C@]1(O)CC[C@H]2[C@@H]3CC=C4c5sc(C6CCOCC6)nc5CC[C@]4(C)[C@H]3CC[C@@]21C | 77.6% |
| CCOC(=O)c1c(NC(=O)c2ccc(C(C)(C)C)cc2)sc2cc(OCCN3CCCCC3)ccc12 | 93% |
| O=C1Nc2ccc(Br)cc2/C1=N\c1nnc(-c2ccc(Cl)cc2)o1 | 63.1% |
| COc1cc2cc(Oc3ccc(NC(=O)Nc4cccc(C(F)(F)F)c4)cc3)c(C)nc2cc1OCCN(C)C | 119% |
| O=C1c2c(c3c4cc(Br)ccc4[nH]c3c3ccc4ccccc4c23)C(=O)N1CCN1CCNCC1 | 87.6% |
| CC(C)N=C(N/C(N)=N/c1nc2ccccc2s1)NC(C)C | 70% |
| CCOC(=O)c1c(NCC(=O)Nc2cccc([N+](=O)[O-])c2)sc2c1CCCC2 | -57.3% (active) |
| Cc1nn(-c2ccc(Cl)cc2)c(C)c1N=Nc1ccc2oc(=O)ccc2c1 | 101% |
| C(=C(\C1=NCCN1)n1cnc2ccccc21)/c1ccc2ccccc2c1 | 48.5% |
| CCOC(=O)c1c(NCC(=O)Nc2ccc(Br)cc2)sc2c1CCCC2 | 23.9% |
| CC1CCc2c(sc3nc(SCC(=O)N/N=C/c4ccc(Cl)cc4)n(-c4ccccc4)c(=O)c23)C1 (stereo not given) | 99.6% |
| N#Cc1ccc(S(=O)(=O)Nc2ccc(-c3cnc(N)[nH]3)cc2)cc1 | 107% |
| Cc1cc(NS(=O)(=O)c2ccc(-c3cnc(C4CC4)o3)cc2)ccc1I | 36% |
| CC1(C)CC[C@]2(C(=O)N3CCCN(CC#N)CC3)CC[C@]3(C)C(=CC[C@@H]4[C@@]5(C)CC[C@H](O)C(C)(C)[C@@H]5CC[C@]43C)[C@H]2C1 | 61.4% |
| O=C(NNc1nc2cc(F)ccc2n2cncc12)c1cnccn1 | 55% |

From PubChem BioAssay (NCI)
